# Assay outcomes from PubChem BioAssay.
# The full list was thinned out, with hits kept by preference.
# NTMT1 inhibitor: Primary qHTS for Inhibitors of N-terminal methyltransferase 1 (NTMT1): MTaseGlo Assay | N-terminal Xaa-Pro-Lys N-methyltransferase 1 (Homo sapiens), Q9BV86 | NTMT1 MTase-Glo SAH luminescence, purified enzyme | Potency, µM (highest dose often 114 µM), inactives show top-dose activity change, negative = inhibition, hits mostly inhibitors | AID 1645870, 2021 | 59,000 compounds, 2.5% hits;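 also: potency is read from the fitted curve at half-maximal effect; plate controls were DMSO vehicle for no effect and no enzyme for full effect; nearly all actives have a fitted effect of over 65% in size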
# Target sequence (Q9BV86 whole entry, looked up): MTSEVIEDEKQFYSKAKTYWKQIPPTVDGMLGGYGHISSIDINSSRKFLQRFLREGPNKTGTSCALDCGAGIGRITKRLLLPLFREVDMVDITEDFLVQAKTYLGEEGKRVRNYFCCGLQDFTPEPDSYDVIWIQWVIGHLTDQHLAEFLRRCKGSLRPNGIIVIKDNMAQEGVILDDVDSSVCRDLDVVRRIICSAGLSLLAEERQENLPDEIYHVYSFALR
# DYRK1A inh-1: Assay for Inhibitors of Dual-Specificity Tyrosine-(Y)-Phosphorylation Regulated Kinase 1A (Kinase-Glo assay); shares compounds with NTMT1 inhibitor; 100 compounds, 80% hits; AID 2705, 2010; Potency, µM (doses to about 76.9 µM), without a hit: at the highest dose activity change, negative = inhibition, actives largely listed as inhibitors; recombinant DYRK1A, Kinase-Glo ATP depletion luminescence
# CLK4 inh-1: Confirmation Assay for Inhibitors of CDC-like Kinase 4 (Kinase-Glo Assay): SAR round 2. shares compounds with NTMT1 inhibitor. recombinant Clk4, Kinase-Glo ATP luminescence, 4.5 h. Potency, µM (highest dose often 76.9 µM), without a hit: top-dose activity, negative = inhibition, hits mostly inhibitors. 90 compounds, 90% hits. AID 493204, 2011
# CLK4 inh-2: Kinase Inhibition Study on Inhibitors of CDC-like Kinase 4 (Reaction Biology data): SAR round 2 | shares compounds with NTMT1 inhibitor | Reaction Biology kinase assay, 10 uM ATP | Potency, µM, most hits filed as inhibitors | 65 compounds, 100% hits; calls by dose curve
# DYRK1A inh-2: Kinase Inhibition Study on Inhibitors of Dyrk1a (Reaction Biology data) | 65 compounds, 90% hits | AID 504424, 2011 | shares compounds with NTMT1 inhibitor | Reaction Biology kinase assay, 10 uM ATP | Potency, µM, hits mostly inhibitors;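 active = compounds that showed inhibition of Dyrk1a and received a fitted potency; inactive = compounds that showed no inhibition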
# CLK2 inh: Kinase Inhibition Study on Inhibitors of CDC-like Kinase 2 (Reaction Biology data) | shares compounds with NTMT1 inhibitor | Reaction Biology kinase assay, 10 uM ATP | Potency, µM, most hits filed as inhibitors | 65 compounds, 90% hits | AID 504427, 2011;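 active = compound that inhibits Clk2 kinase in the dose series, with an IC50 potency reported; inactive = no inhibition seen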
# CLK3 inh: Kinase Inhibition Study on Inhibitors of CDC-like Kinase 3 (Reaction Biology data); AID 504428, 2011; recombinant CLK3 kinase assay, 10 uM ATP; 65 compounds, 40% hits; Potency, µM, most hits filed as inhibitors; shares compounds with NTMT1 inhibitor;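 active = compounds that inhibited Clk3 enough in the ten-dose series to give a half-maximal potency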
# DYRK1B RBC: Kinase Inhibition Study on Inhibitors of Dyrk1b (Reaction Biology data); shares compounds with NTMT1 inhibitor; Recombinant Dyrk1b kinase assay, 10 uM ATP; Potency, µM, hits mostly inhibitors; 65 compounds, 80% hits;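 active = compounds whose dose response shows an inhibitor phenotype against the kinase Dyrk1b; inactive = compounds showing no inhibitor phenotype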
# CLK1 RBC: Kinase Inhibition Study on Inhibitors of CDC-like Kinase 1 (Reaction Biology data). shares compounds with NTMT1 inhibitor. recombinant Clk1 kinase assay, 10 uM ATP. Potency, µM, most hits filed as inhibitors. 65 compounds, 90% hits;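 active = compounds that block the splicing kinase Clk1 enough to give a fitted half-inhibition concentration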
# Target sequence (P49759 whole entry, looked up): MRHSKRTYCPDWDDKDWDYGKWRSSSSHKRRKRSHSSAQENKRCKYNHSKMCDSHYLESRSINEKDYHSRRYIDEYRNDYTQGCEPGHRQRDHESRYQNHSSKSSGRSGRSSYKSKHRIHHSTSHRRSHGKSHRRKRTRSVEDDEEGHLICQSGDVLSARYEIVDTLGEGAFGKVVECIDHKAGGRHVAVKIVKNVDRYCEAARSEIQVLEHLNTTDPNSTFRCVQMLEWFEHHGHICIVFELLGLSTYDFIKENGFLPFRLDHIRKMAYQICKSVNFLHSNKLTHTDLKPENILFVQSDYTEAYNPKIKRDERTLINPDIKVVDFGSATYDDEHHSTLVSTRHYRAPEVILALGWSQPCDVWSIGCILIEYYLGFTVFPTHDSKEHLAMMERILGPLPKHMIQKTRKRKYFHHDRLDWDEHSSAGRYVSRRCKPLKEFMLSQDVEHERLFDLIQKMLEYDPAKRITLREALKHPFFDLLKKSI
# NNMT inh: Counterscreen qHTS for Inhibitors of N-terminal methyltransferase 1 (NTMT1): NNMT MTaseGlo assay | NNMT MTase-Glo luminescence, SAH detection | 120 compounds, 10% hits | shares compounds with NTMT1 inhibitor | Potency, µM (highest dose often 57.1 µM), for inactives: top-dose activity, negative = inhibition, usual class: inhibitors
# * hit, by the source's call; i = inactive; ? = inconclusive; . = no result shown; [ ] = another dose, or the depositor's remark. Unless noted, calls follow the shape of the dose curve; as a rule, active = well fitted curve in the direction sought with a large enough effect; inconclusive = small, poorly fitted or top-dose-only effect, or another doubt; inactive = no such curve, though single readings can be large; an effect the other way counts as inactive or inconclusive.
SMILES,NTMT1 inhibitor,CLK4 inh-2,DYRK1A inh-2,CLK2 inh,CLK3 inh,DYRK1B RBC,CLK1 RBC,others
CC(C)NC(=O)N1CC[C@H](N=C2Nc3cc(F)ccc3N(CC(F)F)c3ccc(Cl)cc32)C1,-3%[12.6 µM],.,.,.,.,.,.,
O=C(O)c1ccc(-c2ccc3ncnc(NCc4nccs4)c3c2)o1,0%[57.5 µM],1.9*,41µM*,27µM*,i,18µM*,39µM*,CLK4 inh-1=0.92µM*
c1nc(NCC2CCCCC2)c2cc(-c3ccc4c(c3)OCO4)ccc2n1,?,0.15*,0.19µM*,0.86µM*,5.3µM*,1.1µM*,0.51µM*,CLK4 inh-1=0.073µM*
CN(Cc1nccs1)c1ncnc2ccc(-c3ccc4c(c3)OCO4)cc12,7.1µM*,0.02*,0.051µM*,0.59µM*,4.7µM*,0.18µM*,0.028µM*,DYRK1A inh-1=0.065µM*
Fc1c(-c2ccc3ncnc(NCc4cccs4)c3c2)ccc2c1OCO2,?,0.13*,0.16µM*,4.4µM*,9.3µM*,2.3µM*,0.31µM*,DYRK1A inh-1=0.18µM*
COc1cc2ncnc(Nc3cccc(I)c3)c2cc1OC,22µM*,.,.,.,.,.,.,NNMT inh=?
CCN(CC)Cc1ccc(C(=O)N(CCc2ccccc2OC)[C@@H]2CCNC2)cc1,0%[29.8 µM],.,.,.,.,.,.,
CC1CC(O)C2(C)C(C(=O)O)=CCCC2C1(C)CCc1ccoc1 (stereo unspecified),22%[29.8 µM],.,.,.,.,.,.,
c1csc(CNc2ncnc3ccc(-c4ccc5c(c4)OCCO5)cc23)c1,?,.,.,.,.,.,.,DYRK1A inh-1=0.37µM*
COc1ccc2c(c1)[C@]1(C[C@H]1c1ccc3c(/C=C/c4ccc(CN5C[C@@H](C)O[C@@H](C)C5)cc4)n[nH]c3c1)C(=O)N2,2%,.,.,.,.,.,.,
CN(C)CCCNc1ncnc2ccc(-c3ccc4c(c3)OCO4)cc12,?,.,.,.,.,.,.,CLK4 inh-1=1µM*
O=C(O)c1ccc(-c2ccc3ncnc(NCC4CCCO4)c3c2)o1 (stereo unspecified),-4%,3.4*,30µM*,20µM*,i,12µM*,44µM*,CLK4 inh-1=0.82µM*
CN(CCc1ccco1)c1ncnc2ccc(-c3ccc4c(c3)OCO4)cc12,?,.,.,.,.,.,.,CLK4 inh-1=0.092µM*
CC(=O)OC[C@]12[C@H](OC(C)=O)[C@H](OC(=O)c3ccccc3)[C@@H]3[C@@H](OC(C)=O)[C@]1(OC3(C)C)[C@H](C)C[C@H](OC(=O)c1ccccc1)[C@@H]2OC(=O)c1ccccc1,8%[12.6 µM],.,.,.,.,.,.,
Cn1ccc2cc(-c3ccc4ncnc(NCc5cccs5)c4c3)ccc21,-6%[57.5 µM],.,.,.,.,.,.,DYRK1A inh-1=?
CCC(C)C1NC(=O)C2CCCN2C(=O)C(CC(O)CO)OC(=O)CCNC(=O)C(C)N(C)C(=O)C(C(C)C)N(C)C1=O (stereo unspecified),-4%[12.6 µM],.,.,.,.,.,.,
OCc1ccc(-c2ccc3ncnc(NCC4CCCO4)c3c2)o1 (stereo unspecified),.,13*,i,i,i,45µM*,50µM*,
C=CCN(/C=C1\C(=O)OC(COC)C2(C)C1=C(O)C(=O)C1=C2C(OC(C)=O)CC2(C)C(=O)CCC12)CC=C (stereo unspecified),-17%,.,.,.,.,.,.,
CC(C)=C1CC2[C@](C)(CC[C@@H](OC(=O)C3(C)OC3C)[C@@]2(C)O)CC1=O (stereo partly specified),-1%[29.8 µM],.,.,.,.,.,.,
COc1cccc(OCCCN)c1-c1cc(Nc2cnc(C#N)cn2)n[nH]1,8.9µM*,.,.,.,.,.,.,NNMT inh=-11%
CC1(N)CCN(c2cnc(-c3cccc(Cl)c3Cl)c(N)n2)CC1,0%[57.5 µM],.,.,.,.,.,.,
O=C1C=CC2OC(c3ccccc3)C(O)C2O1 (stereo unspecified),15%[57.5 µM],.,.,.,.,.,.,
CC(c1ccco1)N(C)c1ncnc2ccc(-c3ccc4c(c3)OCO4)cc12 (stereo unspecified),.,.,.,.,.,.,.,DYRK1A inh-1=0.26µM*
c1cncc(-c2ccc3ncnc(NCc4ccc5c(c4)OCO5)c3c2)c1,-9%,.,.,.,.,.,.,
COc1ccc(C2COc3cc(O)ccc3C2)c(O)c1OC (stereo unspecified),-2%[57.5 µM],.,.,.,.,.,.,
SMILES,NTMT1 inhibitor,CLK4 inh-2,DYRK1A inh-2,CLK2 inh,CLK3 inh,DYRK1B RBC,CLK1 RBC,others
O=C(NCCc1nc2ccccc2[nH]1)C1CCCCC1,-1%,.,.,.,.,.,.,
COc1cc(N2CCOCC2)ccc1Nc1ncc(Cl)c(Nc2ccccc2NS(C)(=O)=O)n1,6%[57.5 µM],.,.,.,.,.,.,
c1csc(CNc2ncnc3ccc(-c4ccc5c(c4)OCO5)cc23)n1,12%,0.05*,0.07µM*,0.41µM*,3.5µM*,0.45µM*,0.18µM*,CLK4 inh-1=0.046µM*
Fc1cccc(CNc2ncnc3ccc(-c4ccc5c(c4)OCO5)cc23)c1,2%,.,.,.,.,.,.,
COc1cccc(-c2ccc3ncnc(NCc4cccs4)c3c2)c1,-20%,.,.,.,.,.,.,DYRK1A inh-1=7.3µM*
O=C(Nc1cccc(Cc2ccccc2)n1)c1ccc(-c2cccc([N+](=O)[O-])c2)o1,-5%,.,.,.,.,.,.,
Cc1sc(NC(=O)Cc2ccc3c(c2)OCO3)nc1-c1ccc2c(c1)CCN2C(=O)c1ccccc1Cl,28%,.,.,.,.,.,.,
Clc1ccccc1-c1ccc2ncnc(NCc3ccc4c(c3)OCO4)c2c1,3%,.,.,.,.,.,.,
c1coc(CNc2ncnc3ccc(-c4ccc5c(c4)OCO5)cc23)c1,.,0.079*,0.084µM*,0.3µM*,2.6µM*,0.53µM*,0.19µM*,CLK4 inh-1=0.037µM*
NCCNc1ncnc2ccc(-c3ccc4c(c3)OCO4)cc12,.,8.4*,5.5µM*,6.4µM*,15µM*,i,5.6µM*,DYRK1A inh-1=0.18µM*
c1csc(CCNc2ncnc3ccc(-c4ccc5c(c4)OCO5)cc23)c1,?,.,.,.,.,.,.,DYRK1A inh-1=0.065µM*
